# Laboratory results taken from the supplement of paper PMC10600219.
# Where a name gives a salt, the structure may show the parent alone. Whole data set: some 2,800 compounds, median “cell viability relative to vehicle” near 1.1, cut for the lowest 2% near 0.19. The sample as a whole holds a higher share of the lowest values than the screen did.
# System: NCI-H2228 parental
# Assay: cell viability relative to vehicle (fraction of vehicle); NCI-H2228 is an ALK-positive lung cancer line and DTP means drug-tolerant persister; higher = less growth inhibition
# Conditions: 100 nM; treatment time 6 days
# Procedure, shortened: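 Parental NCI-H2228 cells and drug-tolerant persister cells (made with 1000 nM of a targeted drug for 13 days) were seeded in 384-well plates. The next day, the 3114-agent TargetMol anti-cancer compound library was added at 100 nM, with DMSO as vehicle. After 6 days, ATP was read with the CellTiter-Glo 3D Cell Viability Assay. Each value is cell viability relative to vehicle-treated cells.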
row,SMILES,cell viability
1,CN(C(=O)/C=C/c1ccoc1)[C@@H]1CC[C@@]2(O)[C@H]3Cc4ccc(O)c5c4[C@@]2(CCN3CC2CC2)[C@H]1O5 [Nalfurafine hydrochloride],0.993
2,C[C@]12CC[C@H](O)C[C@H]1CC[C@@H]1[C@@H]2CC[C@]2(C)[C@@H](c3ccc(=O)oc3)CC[C@]12O [Bufalin],0.423
3,C[C@H]1CCC2N(C1)C[C@H]1C3CC4[C@@H](CC(=O)C5C[C@@H](O)CC[C@@]54C)C3CCC1[C@]2(C)O (stereo not given in full) [Peiminine],1.12
4,CC1(C)C(=O)N(c2ccc(C#N)c(C(F)(F)F)c2)C(=O)N1CCCCO,1.27
5,C[C@@]12C[C@@H](c3ccoc3)OC(=O)[C@@H]1CC[C@]1(C)[C@H]2[C@@H]2C=C[C@@]1(O)C(=O)O2 [Columbin],1.06
6,Cc1c([C@H](C)[C@@H]2NC[C@@H](C)C[C@H]2O)ccc2c1C[C@H]1[C@H]2CC=C2C[C@@H](O)CC[C@@]21C [Veratramine],1.12
7,C/C=C(\C)C(=O)N[C@@H](c1ccccc1)[C@@H](O)C(=O)O[C@H]1C[C@@]2(O)[C@@H](OC(=O)c3ccccc3)[C@@H]3[C@]4(OC(C)=O)CO[C@@H]4C[C@H](O)[C@@]3(C)C(=O)[C@H](OC(C)=O)C(=C1C)C2(C)C [Cephalomannine],0.129
8,CN1[C@H]2C[C@H](OC(=O)[C@H](CO)c3ccccc3)C[C@@H]1[C@@H](O)C2 [Anisodamine],1.1
9,C[C@H]1CCC/C=C/[C@@H]2C[C@H](O)C[C@H]2[C@H](O)/C=C/C(=O)O1 [Brefeldin A],0.0967
10,Cn1c(COP(=O)(NCCBr)NCCBr)cnc1[N+](=O)[O-] [Evofosfamide],1.15
11,CC(C)[C@H](N)C(=O)N1CCC[C@H]1B(O)O [Talabostat mesylate],0.987
12,O=C(O)CCCCCCCCCO [10-Hydroxydecanoic Acid],1.17
13,C=C1CC[C@H]2[C@@H](/C=C(\C)C(=O)[C@@]3(O)C[C@H](C)[C@H](O)[C@@H]3[C@@H]1O)C2(C)C [Lathyrol],1.09
14,CN[C@@H](Cc1c[nH]c2ccccc12)C(=O)O [Abrine],1.08
15,COc1cc([C@@H]2c3cc4c(cc3[C@@H](O)[C@H]3COC(=O)[C@H]23)OCO4)cc(OC)c1O [4'-Demethylepipodophyllotoxin],0.402
16,C/C(=C\c1csc(C)n1)[C@@H]1C[C@@H]2O[C@@H]2CCC[C@H](C)[C@H](O)[C@@H](C)C(=O)C(C)(C)[C@@H](O)CC(=O)O1 [Epothilone A],0.0991
17,CC(=O)OC12COC1CC(O)C1(C)C(=O)C(O)C3=C(C)C(O)CC(O)(C(OC(=O)c4ccccc4)C21)C3(C)C (stereo not given) [10-Deacetylbaccatin III],1.13
18,CC(=O)O[C@H]1C(=O)[C@@]2(C)[C@H]([C@H](OC(=O)c3ccccc3)[C@]3(O)C[C@H](O)C(C)=C1C3(C)C)[C@]1(OC(C)=O)CO[C@@H]1C[C@@H]2O [Baccatin III],0.968

row,SMILES,cell viability
1,CCc1c2c(nc3ccccc13)-c1cc3c(c(=O)n1C2)COC(=O)[C@]3(O)CC [7-Ethylcamptothecin],0.054
2,O=C(O)CNC(=O)C1C(=O)N(C2CCCCC2)C(=O)N(C2CCCCC2)C1=O [Daprodustat],1.04
3,Cn1c(CCCCCCC(=O)NO)nc2cc(N(CCCl)CCCl)ccc21 [Minomustine],1.12
4,N#Cc1c(Oc2cccc(OS(=O)(=O)CCCC(F)(F)F)c2)cccc1C(F)(F)F,1.01
5,COc1ccc(/C=C/c2cc(OC)cc(OC)c2)cc1 [Trimethoxystilbene],1.05
6,C[C@H](Nc1ncnc2[nH]cnc12)c1nc2ccc(F)cc2c(=O)n1-c1ccccc1 [Acalisib],1.02
7,C/C(=C\c1csc(C)n1)[C@@H]1C[C@@H]2O[C@]2(C)CCC[C@H](C)[C@H](O)[C@@H](C)C(=O)C(C)(C)[C@@H](O)CC(=O)O1 [Epothilone B],0.141
8,O=C(CBr)c1ccc(O)cc1 [PTP Inhibitor I],1.01
9,Oc1cc(O)cc(/C=C/c2ccc(O)cc2O)c1 [Oxyresveratrol],0.982
10,Clc1ccc(C(OCCN2CCCCC2)c2ccccc2)cc1 (stereo not given) [Cloperastine hydrochloride],1.15
11,CC1(C)C(C(=O)Nc2ccc(S(=O)(=O)c3ccc(NC(=O)C4C(C)(C)C4(C)C)cc3)cc2)C1(C)C,0.839
12,Clc1ccc(OC[C@H]2CCN2)cn1 [Tebanicline hydrochloride],1.12
13,CC(=O)OC(C)(C)/C=C/C(=O)[C@](C)(O)[C@H]1[C@H](O)C[C@@]2(C)[C@@H]3CC=C4[C@H](C[C@H](O)C(=O)C4(C)C)[C@]3(C)C(=O)C[C@]12C [Cucurbitacin B],0.223
14,CC[C@@]1(O)C(=O)OCc2c1cc1n(c2=O)Cc2cc3ccccc3nc2-1 [(S)-(+)-Camptothecin],0.0882
15,COc1cc([C@@H]2c3cc4c(cc3[C@H](O)[C@H]3COC(=O)[C@H]23)OCO4)cc(OC)c1O [4'-Demethylpodophyllotoxin],0.68
16,CC(C)[C@]12O[C@H]1[C@@H]1O[C@]13[C@]1(O[C@H]1C[C@H]1C4=C(CC[C@@]13C)C(=O)OC4)[C@@H]2O [Triptolide],0.121
17,COc1ccc(/C=C2\CCCN=C2c2cccnc2)c(OC)c1 [GTS 21 dihydrochloride],1.13
